The whole screen tested about 360,000 compounds, of which about 11,000 (3.1%) were called active. What follows is part of a selection rich in actives, with near analogues and random picks from the rest. Unmarked numbers belong to inactive results. Rule as the data show it: active = activity change below about -30%; inactive = the rest.
% is scaled to controls: 0 for no effect and ±100 for the full control effect.

Sequence of D(1A) dopamine receptor (Homo sapiens) (P21728 whole entry, looked up): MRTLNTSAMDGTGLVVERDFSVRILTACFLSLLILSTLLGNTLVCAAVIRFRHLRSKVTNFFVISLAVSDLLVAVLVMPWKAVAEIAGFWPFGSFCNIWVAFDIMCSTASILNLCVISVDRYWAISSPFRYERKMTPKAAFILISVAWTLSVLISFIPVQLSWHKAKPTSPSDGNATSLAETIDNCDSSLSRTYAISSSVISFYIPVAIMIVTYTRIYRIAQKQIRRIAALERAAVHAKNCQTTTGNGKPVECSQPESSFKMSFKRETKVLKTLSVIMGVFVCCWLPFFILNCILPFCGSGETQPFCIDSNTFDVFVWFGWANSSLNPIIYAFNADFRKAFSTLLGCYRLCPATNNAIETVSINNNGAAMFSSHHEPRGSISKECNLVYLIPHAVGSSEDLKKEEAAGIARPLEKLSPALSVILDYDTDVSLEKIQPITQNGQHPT

The target in this test is D(1A) dopamine receptor (Homo sapiens) (UniProt P21728). The experiment in a line: Antagonist of Human D 1 Dopamine Receptor: qHTS. The note with it: HEK293 TREx D1 cells, calcium flux, dopamine EC80; at 10 µM; hits give low values. Put shortly:
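HEK293 T-REx cells expressing inducible, force-coupled D1 receptor; no-wash Ca dye, 30–90 min RT. Cmpd → 180 s read at 1 Hz → EC80 DA → 180 s read.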
As for `COc1ccccc1C(=O)NCCn1cc(SCc2ccccc2Cl)c2ccccc21`, the activity change, negative = inhibition is -10.4%.
As for `O=C(CSc1nc(-c2cccc(F)c2)[nH]c1-c1ccccc1)Nc1ccc2c(c1)OCO2`, the activity change, negative = inhibition is -4.86%.
`Cc1ccc(NC(=O)c2nc(S(=O)(=O)Cc3cccc(C)c3)ncc2Cl)cc1`: the activity change, negative = inhibition was -29.3%.
`COc1cc(C2c3c(oc4ccccc4c3=O)C(=O)N2c2nc(C)c(C)s2)ccc1O` (stereo not drawn): the activity change, negative = inhibition is 6.01%.
As for `CN(CC(=O)NCCc1ccccn1)S(=O)(=O)c1ccc(Cl)cc1`, the figure is -32.4% (active); as for `O=C(COC(=O)C1CC2C=CC1C2)Nc1ccccc1` (stereo not drawn), -18.1%.
Next, `CN(Cc1ccccc1)C(=O)c1cccc(C(=O)N(C)Cc2ccccc2)c1`: -2.18%.
As for `C=C(Cl)COC(=O)C1C2C=CC(C2)C1C(=O)O` (stereo not drawn), the figure is 6.01%; as for `CCOc1ccc(-c2cc3nc(C4CCN(C(=O)OC(C)(C)C)CC4)c(C(=O)Nc4cccc(CC)c4)cn3n2)cc1`, 2.76%.
Turning to `O=C(CSc1nnc(-c2ccncc2)n1-c1ccccc1)Nc1ccc(Cl)c(Cl)c1`, the activity change, negative = inhibition is 7.05%.
As for `COC(=O)c1ccc(C2C(Oc3ccccc3C)C(=O)N2CCc2ccc(OC)c(OC)c2)cc1` (stereo not drawn), the activity change, negative = inhibition is -49.6% (active).
In the case of `CCS(=O)(=O)N1CCc2cc(C(=O)NCc3ccc(OC)cc3)ccc21`, the activity change, negative = inhibition was 1.59%.
On to `CCc1ccc(NC(=O)N2CCN(C(=O)c3nsc4ccccc34)CC2)cc1`, for which the activity change, negative = inhibition was -22.5%.
As for `COCCNC(=O)c1ccc2c(c1)N(Cc1cccc(Cl)c1)C(=O)c1ccccc1S2(=O)=O`, the activity change, negative = inhibition was 5.66%.
Regarding `COc1ccc(-c2ccc(=O)n(CC(=O)Nc3ccc(Br)cc3F)n2)cc1`, the activity change, negative = inhibition is 27.5%.
For the compound `Cc1c(C(=O)N2CCCC2)oc2c1-c1nn(CC(=O)NCc3ccc(OC(C)C)cc3)cc1CC2`, the activity change, negative = inhibition was -7.55%.
As for `Cc1c(CN2CC[C@@H](N3CCN(c4ccccn4)CC3)[C@H](O)C2)[nH]c2ccc(F)cc12`, the activity change, negative = inhibition was -30.2% (active).
Regarding `O=C(Nc1ccc(F)cc1F)c1ccc2c(=O)n3c(nc2c1)CCCCC3`, the activity change, negative = inhibition is 0.28%.
On to `Cc1noc(C)c1-c1ccc2ncnc(NCc3ccc(F)c(F)c3)c2c1`, for which the activity change, negative = inhibition is -25.4%.
Consider `CCC(C(=O)OCC(=O)Nc1ccc(C(=O)Nc2ccc(OC)cc2)cc1)c1ccccc1` (stereo not drawn), for which the activity change, negative = inhibition is -57.6% (active).
As for `Oc1cc2c(cc1O)CN(C(=S)NCCc1ccc(Cl)cc1)CCC2`, the figure is -90.5% (active); as for `O=c1cc(CSc2ncn[nH]2)[nH]c2ccc(F)cc12`, 10.4%.
On to `COc1cccc(-c2nc(CS(=O)(=O)CC(=O)N3CCN(c4cc(C)ccc4C)CC3)c(C)o2)c1`, for which the activity change, negative = inhibition was -16.9%.
With `Cc1ccc(-c2nnc(SCC(=O)NCc3ccccc3)nc2-c2ccc(C)cc2)cc1`, the activity change, negative = inhibition was -16.8%.
Consider `CCCCN(CC)CCCNC(=O)c1nn(C)c2c1CSc1ccccc1-2`, for which the activity change, negative = inhibition was 13%.
Consider `CSc1ncc(C(=O)NCc2ccccc2Cl)c(C(F)(F)F)n1`, for which the activity change, negative = inhibition is 2.06%.
With `Cc1ccc(S(=O)(=O)N2CCCC(C(=O)N3CCN(C)CC3)C2)cc1` (stereo not drawn), the activity change, negative = inhibition was 10.2%.
For `Cc1csc2nc(COC(=O)c3ccc(NC(=O)COc4ccccc4F)cc3)cc(=O)n12`, the activity change, negative = inhibition was -26.3%.
As for `CCOC(=O)c1cc(NC(=O)c2ccc(F)cc2)c(=O)n2c1oc1ccccc12`, the activity change, negative = inhibition was 0.884%.
Next, `COc1cccc(-n2ccn(CC(=O)NCc3ccc(C)cc3)c(=O)c2=O)c1`: -17.3%.
For `COc1ccc(-n2ccnc(NCCc3ccc(Cl)cc3)c2=O)cc1OC`, the activity change, negative = inhibition is -3.67%.
As to `CC(=O)c1ccc(NC(=O)c2ccc(-n3cncn3)c([N+](=O)[O-])c2)cc1`, the activity change, negative = inhibition was 2.28%.
Next, `CCCNc1ncnc2c1c(-c1ccccc1)cn2-c1ccc(OCC)cc1`: 36.7%; `CC(C)C(=O)Nc1nc2c(s1)CC(C(C)(C)C)CC2` (stereo not drawn): 7.11%.
With `CC(C)C[C@H](CO)Nc1nc(N(C)c2cccc(Cl)c2)c2ncn(C(C)C)c2n1`, the activity change, negative = inhibition is -34% (active).
`COc1ccc(-c2cn3nc(N4CCC(C(=O)Nc5cccc(C)c5C)CC4)sc3n2)cc1`: the activity change, negative = inhibition is -7.07%.
`Cc1cccc(NC(=O)Cn2c(=O)n(Cc3ccccc3)c(=O)c3c(C)c(C)sc32)c1`: the activity change, negative = inhibition was -0.708%.
As for `Cc1ccc(OCCSc2nc3ccc(NC(=O)COc4ccc(C)cc4)cc3s2)cc1`, the figure is -5.49%; as for `Cc1ccc(S(=O)(=O)N2[C@@H](c3cccc(Cl)c3)C(C(=O)O)=CC[C@H]2c2ccc(Cl)c(Cl)c2)cc1`, -17.8%.
As for `Cc1ccccc1CNC(=O)CSc1nnc(C)c2c(C)n(-c3ccccc3)nc12`, the figure is -8.46%; as for `Cc1cc2c(s1)c1cnn(Cc3c(F)cccc3Cl)c(=O)c1n2C`, 15.1%; as for `O=C(NCc1ccco1)c1sc2cccc(F)c2c1Cl`, -46.1% (active).
As to `Cc1ccc(NC(=O)Cn2c(=O)n(-c3ccccc3)c(=O)c3c4c(sc32)CCCC4)cc1`, the activity change, negative = inhibition was -4.05%.
Regarding `COc1ccc([C@@H]2[C@@H]3C(=O)N(C(C)(C)C)C(=O)[C@@H]3[C@]3(Cc4ccccc4)C(=O)N(c4cccc(Br)c4)C(=O)N23)cc1`, the activity change, negative = inhibition is -34.9% (active).
Regarding `N#C/C(=C\c1ccccc1F)c1nc2ccccc2c(=O)[nH]1`, the activity change, negative = inhibition was -3.28%.
Turning to `CCc1ccc(NC(=O)CCCc2nnc3n(CCCOC)c(=O)c4sccc4n23)cc1`, the activity change, negative = inhibition was -2.77%.
As to `COc1ccc(Cn2ccn(Cc3cccc(OC)c3)c(=O)c2=O)cc1`, the activity change, negative = inhibition was -44.5% (active).
Next, `C=CCSc1nsc(NC(=O)Nc2cccc(C(C)=O)c2)n1`: -31.6% (active); `CCCCN(CC)CCCNC(=O)Cn1ncc2c([nH]c3ccc(C)cc32)c1=O`: 3.23%.
With `O=C(NCCc1ccccc1)c1ccc2c(c1)N(Cc1ccc(F)cc1)C(=O)c1ccccc1S2(=O)=O`, the activity change, negative = inhibition is 6.04%.
Next, `CCn1nc(C)c(NC(=O)/C=C/c2ccc(OC)c(COc3ccc(Br)cc3)c2)c1C`: -39.8% (active); `C[C@H](NC(=O)c1nc[nH]c1C(=O)NCC(=O)OC(C)(C)C)C(=O)OCc1ccccc1`: -24.2%.
As for `CCOc1ccc(CN2CCN(Cc3c[nH]c4ccccc34)CC2)cc1`, the figure is 4.58%.
As for `Cc1cc(C)cc(NS(=O)(=O)c2ccc(-c3cc(C)no3)s2)c1`, the figure is -9.8%; as for `O=C(O)[C@@H]1CCCN1c1ncnc2sc3c(c12)CCC3`, -59.2% (active).
As to `Cc1ccc(NC(=O)CCCNC(=O)c2ccc(Cl)cc2)cc1S(=O)(=O)N1CCCCC1`, the activity change, negative = inhibition was 35.4%.
Take `COc1ccc(-c2nc3ccc(C(=O)NCc4ccc(C)cc4)cc3nc2-c2ccc(OC)cc2)cc1`: the activity change, negative = inhibition is -1.2%.
For the compound `CC(Sc1nn(-c2ccc(Cl)cc2)c(=S)s1)C(=O)NCC1CCCO1` (stereo not drawn), the activity change, negative = inhibition was -0.972%.
As for `O=C(Cc1ccc(-n2c(=O)[nH]c3ccccc3c2=O)cc1)N1CCN(c2cccc(Cl)c2)CC1`, the activity change, negative = inhibition is -8.8%.
Next, `Cc1c(C(=O)N2CCOCC2)[nH]c2ccc(OCc3ccccc3)cc12`: -45.7% (active); `CCOC(=O)C1CCC(CN(Cc2ccc(OC)cc2)S(=O)(=O)c2ccc(F)c(C(=O)Nc3cc(C)ccc3C)c2)CC1` (stereo not drawn): 15.6%; `Cc1ccc(S(=O)(=O)n2nc(-c3ccc(Cl)cc3)nc2NCc2ccccc2)cc1`: -3.44%.
Turning to `COc1ccc(-c2cn3c(C)c(C(=O)Nc4cc(C)cc(C)c4)sc3n2)cc1`, the activity change, negative = inhibition was 9.7%.
In the case of `Cn1c(=O)c2c(nc(SCC(=O)Nc3ccc(F)cc3)n2Cc2ccc(Cl)cc2)n(C)c1=O`, the activity change, negative = inhibition was -3.1%.
In the case of `CCOC(=O)N1CCN(CC(=O)n2c(C)c(C)c3ccccc32)CC1`, the activity change, negative = inhibition was 6.89%.
Turning to `CCC1(C)Cc2c(sc3[nH]c(=S)n(Cc4ccccc4)c(=O)c23)CO1` (stereo not drawn), the activity change, negative = inhibition is -1.45%.
Next, `CN(C)S(=O)(=O)c1cccc(NC(=O)Cc2ccsc2)c1`: -5.36%.
Consider `CCOc1ccccc1CNC(=O)c1ccc(-n2c(C)cc3c2CCC(C)C3)cc1` (stereo not drawn), for which the activity change, negative = inhibition was 6.61%.
`Cc1ccc(Cn2c(CNC(=O)Cc3cccc(C)c3)nc3cccnc32)cc1`: the activity change, negative = inhibition is -3.78%.
On to `Cc1ccc(C(=O)Cn2cccn2)cc1`, for which the activity change, negative = inhibition is -6.01%.
Turning to `CCOC(=O)C1CCN(C(=O)c2cccc(S(=O)(=O)N(CC)c3ccccc3)c2)CC1`, the activity change, negative = inhibition was -4.11%.
Turning to `C#CCOCCOCCOCCNc1nc(N2CCN(C(=O)CCCCCCCCCCNC(=O)[C@H]([C@@H](C)CC)n3cc(CCCCN=C(N)N)nn3)CC2)nc(N2CCN(C(=O)CCCCCCCCCCNC(=O)[C@H](CO)n3cc(CCCSC)nn3)CC2)n1`, the activity change, negative = inhibition was 6.53%.
For the compound `CCN(CC)CCNc1ncnc2c1cnn2-c1cc(Cl)ccc1C`, the activity change, negative = inhibition was -31% (active).
Take `COc1ccc(C(=O)OCC(=O)Nc2ccc3[nH]c(=O)[nH]c3c2)c(OC)c1OC`: the activity change, negative = inhibition is -37.4% (active).
As to `NC(=O)N1CCCC1C(=O)Nc1ccc(Cl)c(Cl)c1` (stereo not drawn), the activity change, negative = inhibition was -6.92%.
For `O=C(Nc1cc(-c2nc3ccccc3o2)ccc1Cl)c1cc([N+](=O)[O-])ccc1N1CCOCC1`, the activity change, negative = inhibition was -2.21%.
As for `CCc1nc2onc(C)c2c(=O)n1CC(=O)O`, the figure is 10.4%; as for `N=c1n(CCc2ccccc2)c2ccccc2n1Cc1ccccc1F`, -72.5% (active); as for `Cc1n[nH]c(C)c1S(=O)(=O)N1CCCC(C(=O)NCC2COc3ccccc3O2)C1` (stereo not drawn), 4.33%.
Consider `COc1cccc(-c2cccc(NC(=O)C3CCN(C4CCC4)CC3)c2)c1`, for which the activity change, negative = inhibition is 30.7%.
In the case of `COc1ccc(C2=NC3(CCCCC3)N(CC(=O)Nc3ccc(C(C)C)cc3)C2=O)cc1`, the activity change, negative = inhibition was -5.42%.
Turning to `COc1cccc(C(=O)NC2CCN(C#N)CC2)c1`, the activity change, negative = inhibition is 4.13%.
Regarding `O=C(O)C1CCN(S(=O)(=O)N2CCOCC2)CC1`, the activity change, negative = inhibition was 0.172%.
As for `COc1cc(C(=O)NCCS(=O)(=O)N2CCN(c3ccccc3)CC2)cc(OC)c1OC`, the figure is -13.9%.
As for `CCOc1ccc(C(=O)/C=C/c2cn(CC(O)CN3CCCCCC3)c3ccccc23)cc1` (stereo not drawn), the figure is -35% (active); as for `CC(=O)N/N=C(\C)c1ccc(Br)cc1Br`, 25.3%.
For the compound `O=C(CSc1nc2ccccc2c(=O)n1CCCO)NC1CC1`, the activity change, negative = inhibition was 8.77%.
As for `c1ccc(-c2ccccc2OCCN2CCCCC2)cc1`, the activity change, negative = inhibition is 8.41%.
